Assay outcomes deposited in PubChem by National Center for Advancing Translational Sciences (NCATS).
In the library only some 19% were active in any assay of this set; here they are far more common.
DT40 TDP1 CPT = growth inhibition of DT40 Tdp1-/-;hTDP1 cells with camptothecin (screen for TDP1 inhibitors); chicken DT40 Tdp1-/-;hTDP1 cells + 20 nM CPT, ATP luminescence, 48 h; Potency, µM (highest dose often 46.2 µM), actives largely listed as inhibitors; actives 12% (n = 420,000); AID 686979; further: nearly all actives have a fitted effect of over 55% in size
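Cell growth measured by CellTiter-Glo luminescence after a minimum 48 h, 37 C compound exposure with 20 nM CPT in Tdp1-knockout DT40 cells stably expressing hTDP1, seeded 400/well; qHTS titration format.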
KB-V1 cytotox = kills drug-selected multidrug resistant KB-V1 cells; actives 3.4% (n = 400,000); AID 1347076; Potency, µM (top dose mostly 46.1 µM), hits mostly cytotoxic; KB-V1 MDR cells viability, CellTiter-Glo, 72 h; further: nearly all actives have a fitted effect of over 60% in size
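Cells of the MDR subline KB-V1 are plated, dosed with compound at multiple concentrations, and incubated 72 h at 37 degrees C; CellTiter-Glo is then added and luminescence read after 10 min.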
HT1080 IDH1KD tx = kills HT-1080 cells with IDH1 knockdown; HT-1080 IDH1 knockdown viability, ATP luminescence, 48 h; Potency, µM (highest dose often 46.1 µM), actives largely listed as cytotoxic; actives 2% (n = 360,000)
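HT-1080-IDH1KD cells (IDH1 knocked down), 750/well in RPMI with 5% FBS, treated with compound 48 h at 37 degrees C. Viability by CellTiter-Glo luminescence, normalised to DMSO and no-cell wells; concentration-response curves classed.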
HT1080NT lethal = kills 2HG-producing HT-1080-NT fibrosarcoma cells; HT-1080-NT fibrosarcoma viability, CellTiter-Glo ATP luminescence, 48 h; Potency, µM (top dose mostly 46.1 µM), most hits filed as cytotoxic; actives 1.6% (n = 360,000);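 further: NT is the 2HG producing partner of a matched IDH1 knockdown line; nearly all actives have a fitted effect of over 55% in size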
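Fibrosarcoma NT cells, 750 per well in 5% FBS RPMI, were exposed to compound for 48 hours. Viability: CellTiter-Glo luminescence.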
TDP1 cell noCPT = qHTS for Inhibitors of human tyrosyl-DNA phosphodiesterase 1 (TDP1): qHTS in cells in absence of CPT | DT40 Tdp1-/- hTDP1 cells, no CPT, ATP luminescence, 48 h | Potency, µM (titrated, usually from 46.2 µM), actives largely listed as inhibitors | actives 15% (n = 420,000) | AID 686978, 2013; further: nearly all actives have a fitted effect of over 55% in size
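Cells were dispensed at 400 per well, compounds added by pin tool, plates incubated ≥48 hr at 37 °C, then CellTiter-Glo added for 30 min at room temperature before luminescence reading. Line: DT40 Tdp1-/- complemented with hTDP1; camptothecin omitted.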
KB-3-1 tox = KB-3-1 parental cell cytotoxicity | actives 1.4% (n = 400,000) | Potency, µM (doses to about 46.1 µM), usual class: cytotoxic | KB-3-1 viability, CellTiter-Glo ATP luminescence, 72 h; further: nearly all actives have a fitted effect of over 60% in size
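Viability of parental KB-3-1 cells, measured by CellTiter-Glo luminescence, followed a 72 h incubation at 37 °C with pinned compounds in phenol-red-free DMEM containing 10% FBS.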
Of the large screens only hits and unclear results are named; the others gave an inactive call. The call rests on the fitted dose curve; in most records, active means well fitted curve in the direction sought with a large enough effect; inconclusive means small, poorly fitted or top-dose-only effect, or another doubt; inactive means no such curve, though single readings can be large; an effect the other way counts as inactive or inconclusive.

Fc1ccc(Nc2nc(N3CCOCC3)nc(N3CCOCC3)n2)cc1Cl	DT40 TDP1 CPT inconclusive
CCOC(=O)[C@@H]1[C@H]2COc3ccccc3[C@@H]2N2C(=O)N(c3ccccc3)C(=O)[C@]12C	none
Nc1ccc(-c2nc3ccccc3o2)cc1	none
CC(=O)N1CCN(C(=O)CSc2ncnc3sc(C)c(C)c23)CC1	KB-V1 cytotox 14.6µM, KB-3-1 tox inconclusive
Cc1cccc(Nc2nc(C)cc(C)n2)c1	none
CN(Cc1ccccc1)C(=O)c1ccc(NC(=O)Cc2ccc(NC(=O)C3CCCN(S(=O)(=O)c4cccc([N+](=O)[O-])c4)C3)cc2)cc1 (configuration not stated)	DT40 TDP1 CPT inconclusive, TDP1 cell noCPT inconclusive
CC(C)NC(=O)N(C)C[C@H]1OCCCC[C@@H](C)Oc2ccc(N(C)C)cc2C(=O)N([C@H](C)CO)C[C@@H]1C	DT40 TDP1 CPT inconclusive, TDP1 cell noCPT inconclusive
CSCCC(NS(=O)(=O)c1ccc(Cl)cc1)C(=O)OCC(=O)NC12CC3CC(CC(C3)C1)C2 (configuration not stated)	DT40 TDP1 CPT 13µM, TDP1 cell noCPT inconclusive
Cc1sc2ncnc(SC(C)C(=O)N3c4ccccc4Sc4ccccc43)c2c1C (configuration not stated)	DT40 TDP1 CPT 20.6µM, KB-V1 cytotox inconclusive, TDP1 cell noCPT 23.1µM, KB-3-1 tox inconclusive
COc1cc(OC)cc(N(C(=O)CNC(=O)c2cccs2)C(C(=O)NCC2CCCO2)c2ccccc2)c1 (configuration not stated)	TDP1 cell noCPT inconclusive
Cc1cc(C)cc(Nc2ncnc3c2nc2n3CCCC2)c1	DT40 TDP1 CPT 9.2µM, TDP1 cell noCPT 9.2µM (no result: KB-V1 cytotox, HT1080 IDH1KD tx, HT1080NT lethal, KB-3-1 tox)
COc1ccc(NC(=O)Cn2c(SCc3c(F)cccc3Cl)nc3ccncc32)cc1OC	none (no result: HT1080 IDH1KD tx, HT1080NT lethal)
CS(=O)(=O)c1ccc(Cl)c(C(=O)OCC(=O)NC2CCCCCCC2)c1	none
COc1cc(C(=O)Nc2sc3c(c2C#N)CCCC3)c(Br)c(OC)c1OC	DT40 TDP1 CPT inconclusive, TDP1 cell noCPT 3.26µM (no result: KB-V1 cytotox, HT1080 IDH1KD tx, HT1080NT lethal, KB-3-1 tox)
CC(=O)OCC1(C)CN(c2ccccc2)N(C(=O)c2ccc(F)cc2)C1=O (configuration not stated)	DT40 TDP1 CPT inconclusive, HT1080NT lethal inconclusive, TDP1 cell noCPT inconclusive
COc1ccc(NC(=O)C2Cc3c(-c4ccc(Cl)cc4)ccnc3O2)cc1OC (configuration not stated)	DT40 TDP1 CPT inconclusive, HT1080 IDH1KD tx inconclusive, TDP1 cell noCPT 18µM
COc1cc(/C=C/c2cc[n+](C)cc2)ccc1OCC(=O)Nc1ccc(Cl)c(Cl)c1	DT40 TDP1 CPT inconclusive, HT1080 IDH1KD tx 23µM, HT1080NT lethal inconclusive, TDP1 cell noCPT inconclusive, KB-3-1 tox inconclusive
CCO[C@@H]1OC(C(=O)N2CCN(Cc3ccccc3)CC2)=C[C@H](c2ccc(Br)cc2)[C@H]1CCCO	DT40 TDP1 CPT inconclusive, KB-V1 cytotox inconclusive, TDP1 cell noCPT 23µM, KB-3-1 tox inconclusive
Cc1ccc(S(=O)(=O)c2cnc(SCC(=O)Nc3cccc(Cl)c3)nc2N)cc1C	DT40 TDP1 CPT inconclusive, TDP1 cell noCPT 23µM (no result: HT1080 IDH1KD tx, HT1080NT lethal)
C=CCn1c(CCC(O)COCCC)n[nH]c1=S (configuration not stated)	none
C[C@@H]1CC2=C(C(=O)OC(C)(C)O2)[C@H](c2ccc(Cl)cc2)O1	TDP1 cell noCPT inconclusive
Cc1ccc(Nc2cc(Cl)nc(N)n2)c([N+](=O)[O-])c1	none
CCCCNc1c(-c2ccc(SC(C)CC)cc2)nc2cnccn12 (configuration not stated)	DT40 TDP1 CPT 9.2µM, HT1080 IDH1KD tx inconclusive, HT1080NT lethal inconclusive, TDP1 cell noCPT 8.2µM, KB-3-1 tox inconclusive
CCCCCCCCCCCCCCCC[n+]1ccc(C(N)=O)cc1	DT40 TDP1 CPT 4.61µM, TDP1 cell noCPT 2.91µM, KB-3-1 tox inconclusive
O=C(c1ccc(Br)cc1)c1cc(-c2ccccn2)c(N2CCOCC2)s1	DT40 TDP1 CPT inconclusive, KB-V1 cytotox 4.11µM, TDP1 cell noCPT inconclusive
COc1ccc(/C=C2\SC(=S)N(CCC(=O)NCCCn3ccnc3)C2=O)cc1	DT40 TDP1 CPT inconclusive, TDP1 cell noCPT 16µM
CC(=O)Nc1cccc(-c2ccnc3c2CC(C(=O)Nc2cccc(OC(F)(F)F)c2)O3)c1 (configuration not stated)	DT40 TDP1 CPT inconclusive, HT1080 IDH1KD tx inconclusive, HT1080NT lethal inconclusive, TDP1 cell noCPT 18µM
